Screening data (PubChem BioAssay)
Sampled rows, rich in hits. Any-hit rate of the full collection: about 18%.
PLK1 PBD inh = inhibitors of human PLK1 polo-box domain binding. P53350. Plk1 PBD binding of FITC phosphopeptide, fluorescence polarization. Potency, µM, for inactives: max response, negative = inhibition, actives largely listed as inhibitors. 360,000 tested, 2.8% active. AID 720504; note: series mostly up to about 57 µM; nearly all actives have a fitted effect of over 65% in size
Target sequence (P53350 whole entry, looked up, the tested form may be a part): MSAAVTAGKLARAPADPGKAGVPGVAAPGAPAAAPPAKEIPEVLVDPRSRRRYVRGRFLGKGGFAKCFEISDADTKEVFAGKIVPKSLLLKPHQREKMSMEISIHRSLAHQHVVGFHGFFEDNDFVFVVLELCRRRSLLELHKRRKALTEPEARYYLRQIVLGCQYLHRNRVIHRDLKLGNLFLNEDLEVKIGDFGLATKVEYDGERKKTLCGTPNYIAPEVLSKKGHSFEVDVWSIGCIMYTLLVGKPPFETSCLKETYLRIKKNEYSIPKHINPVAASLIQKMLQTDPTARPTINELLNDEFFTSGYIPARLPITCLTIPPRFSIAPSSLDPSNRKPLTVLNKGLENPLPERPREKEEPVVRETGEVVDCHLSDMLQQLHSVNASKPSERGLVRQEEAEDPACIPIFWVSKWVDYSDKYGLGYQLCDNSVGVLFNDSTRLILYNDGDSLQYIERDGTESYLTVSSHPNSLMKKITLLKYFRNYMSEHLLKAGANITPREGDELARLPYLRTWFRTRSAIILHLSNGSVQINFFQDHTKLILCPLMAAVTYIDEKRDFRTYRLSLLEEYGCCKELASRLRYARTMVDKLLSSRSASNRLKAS
TDP1 cell CPT = DT40-hTDP1 cell growth loss with CPT. Potency, µM (top dose mostly 46.2 µM), for inactives: at the highest dose activity change, negative = growth inhibition, usual class: inhibitors. 420,000 tested, 12% active. chicken DT40 Tdp1-/-;hTDP1 cells + 20 nM CPT, ATP luminescence, 48 h; note: nearly all actives have a fitted effect of over 55% in size
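Chicken DT40 Tdp1-/- cells complemented with human TDP1, 400 cells/well, exposed to compounds plus 20 nM camptothecin for at least 48 h at 37 C; viability read as ATP content by CellTiter-Glo luminescence.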
TDP1 cell noCPT = qHTS for Inhibitors of human tyrosyl-DNA phosphodiesterase 1 (TDP1): qHTS in cells in absence of CPT; DT40 Tdp1-/- hTDP1 cells, no CPT, ATP luminescence, 48 h; Potency, µM (highest dose often 46.2 µM), for the others: top-dose activity change, negative = growth inhibition, usual class: inhibitors; 420,000 tested, 15% active; note: nearly all actives have a fitted effect of over 55% in size
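DT40 Tdp1-/-;hTDP1 cells, no CPT (DMSO vehicle only), 400 cells/well; compounds pin-transferred; ≥48 hr, 37 °C; CellTiter-Glo 30 min RT dark, luminescence read.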
TDP1 inh = blocks human tyrosyl-DNA phosphodiesterase 1 | Q9NUW8 | recombinant TDP1, AlphaScreen DNA substrate cleavage | Potency, µM (titrated, usually from 130 µM), for inactives: at the highest dose activity change, negative = inhibition, hits mostly inhibitors | 350,000 tested, 0.28% active; note: nearly all actives have a fitted effect of over 40% in size
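Here, a 5' biotin and 3' phosphotyrosine-FITC DNA oligonucleotide reports Tdp1 activity: intact substrate bridges AlphaScreen beads, while cleavage leaves a 3' phosphate and drops signal. All incubations at room temperature.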
KAT2A inh = GCN5L2 (KAT2A) acetyltransferase inhibition; Q92830; GCN5L2 HAT assay, ThioGlo1 CoA-SH fluorescence; Potency, µM (highest dose often 58.9 µM), for the others: at the highest dose activity change, negative = inhibition, hits mostly inhibitors; 390,000 tested, 0.21% active; AID 504327
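Titration-based screen in which CoA formation is detected via maleimide probe ThioGlo1 (50uM) turning fluorescent on thiol reaction; substrates H3(1-25) 75uM and acetyl-CoA 70uM, GCN5L2 20nM, 20 min incubation at room temperature.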
VDR inh = blocks the human vitamin D receptor. VDR-SRC2-3 peptide fluorescence polarization, 2 h. AID 504847. P11473. 400,000 tested, 0.93% active. Potency, µM, inactives show max response, negative = inhibition, actives largely listed as inhibitors
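Fluorescence polarization assay measuring small-molecule disruption of VDR binding to the coregulator peptide SRC2-3. Compounds were pin-transferred (23 nl) into the reagent mix and incubated 2 h at room temperature before reading.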
* marks the source's active call; other numbers are inactive results; ? = inconclusive; · = not tested or not shown; [ ] = another dose, or the depositor's remark. Calls come from the whole dose curve; as a rule, active = well fitted curve in the direction sought with a large enough effect; inconclusive = small, poorly fitted or top-dose-only effect, or another doubt; inactive = no such curve, though single readings can be large; an effect the other way counts as inactive or inconclusive. % is set by controls: 0 for no effect and ±100 for the full control effect; potency is the fitted concentration of half-maximal effect.

SMILES | PLK1 PBD inh | TDP1 cell CPT | TDP1 cell noCPT | TDP1 inh | KAT2A inh | VDR inh
COc1ccc(Cn2ccnc2SCC(=O)Nc2ccccc2F)cc1 | 1.0% | -16.1% | -11.6% | 8.8% | -8.4% | -3.3%
O=C(CNC(=O)Cc1ccc(Cl)cc1)NCc1ccco1 | 0.7% | 8.2% | 0.8% | -5.1% | -10.8% | -5.9%
COC(=O)C1=CN(c2ccc(F)cc2)C(N)=C(C#N)C1c1cccc(F)c1 (centres undefined) | -9.6% | 7.31µM* | 11.6µM* | · | · | ·
CCOP(=O)(OCC)C(Nc1ccccc1)c1ccc2c(c1)OCO2 (centres undefined) | 0.8% | 13µM* | ? | 3.1% | -4.8% | -6.1%
Cc1cccc(NC(=O)[C@H](Cc2c[nH]c3ccccc23)NC(=O)[C@@H]2Cc3ccccc3CN2)c1 | -9.6% | ? | ? | · | -2.2% | -2.9%
O=C1OC(c2ccc(O)cc2)(c2ccc(O)cc2)c2ccccc21 | -7.9% | ? | ? | 1.2% | -4.1% | -10.7%
CC(C)(C)OC(=O)N1CCc2onc(-c3ccc(Cl)cc3)c2C1=O | -16.6% | ? | ? | · | · | ·
Cn1c(-c2ccc(Br)o2)nc2ccccc21 | -10.1% | 11.2µM* | 10.3µM* | 6.3% | -0.8% | 3.7%
Cc1cnc(CNc2ncncc2-c2ccc(N(C)C)cc2)cn1 | · | ? | ? | · | -3.9% | ?
Cc1cc(C(=O)N/N=C/c2c3ccccc3cc3ccccc23)n[nH]1 | -9.5% | ? | 9.2µM* | 5.6% | -1.8% | 10.3%
Cc1ccc(/C=C2/SC(=S)N(CCCC(=O)Nc3ccc(O)cc3)C2=O)cc1 | -2.4% | ? | 23.1µM* | · | -5.1% | 17.8%
COc1ccc(Cl)cc1NC(=O)CCCS(=O)(=O)c1nc(-c2ccc(OC)c(OC)c2)cc(C(F)(F)F)n1 | · | 1.46µM* | 2.06µM* | 2.9% | -8.4% | ?
CCCCN(CCCC)C(=S)N/N=C/c1c(C)[nH]n(-c2ccccc2)c1=O | -20.5% | 2.06µM* | 2.59µM* | 11.8% | ? | -3.6%
CC12CC3CC(C)(C1)CC(C(=O)Nc1nncs1)(C3)C2 | -2.1% | -0.4% | -0.1% | 2.4% | -9.0% | 4.6%
COc1ccc(CCC(=O)N2c3ccccc3N=C(c3ccc(C(F)(F)F)cc3)C2C(=O)NC2CCCC2)cc1 (centres undefined) | 0.5% | ? | 18.4µM* | · | · | ·
CCc1nnc(NC(=O)c2ccc(S(=O)(=O)N(C)Cc3ccccc3)cc2)o1 | -22.1% | 16.4µM* | 20.6µM* | 3.3% | -0.4% | -10.5%
CCOc1ccc(NC(=O)CSc2nnc(CC)c(CC)n2)cc1 | · | ? | ? | -2.6% | -0.8% | 3.8%
O=C(NCc1ccccn1)C1CCN(C2CCN(Cc3cccc(F)c3)CC2)CC1 | 0.5% | -19.0% | -0.5% | · | · | ·
Clc1ccc2c(N3CCCC3)ccnc2c1 | -7.1% | ? | ? | -3.3% | -1.9% | -0.8%
c1cncc(-c2cncnc2NC2CCNCC2)c1 | · | 16.4µM* | -12.4% | · | -8.2% | -0.7%
C/C(=N\NC(=O)c1c(C)nc2ccccn12)c1ccc(O)cc1O | 29.5% | 3.66µM* | 3.66µM* | 3.2% | -4.7% | -2.3%
CCN(C(=O)CCS(=O)(=O)c1cccc2nonc12)c1ccc(C)c(C)c1 | -11.6% | ? | ? | 10.3% | -1.6% | 7.1%
Cn1c(NCCc2ccncc2)nc2cc(-c3ccsc3)sc2c1=O | -1.2% | 20.6µM* | 13µM* | · | · | ·
COC1OC2COC(c3ccccc3)OC2C2OC(c3ccccc3)OC12 (centres undefined) | 10.5% | -28.8% | ? | · | · | ·
Cc1c(C(=O)NCc2ccco2)oc2ccc(Br)cc12 | -6.8% | -27.1% | -2.7% | -12.9% | -29.0% | -8.2%
SMILES | PLK1 PBD inh | TDP1 cell CPT | TDP1 cell noCPT | TDP1 inh | KAT2A inh | VDR inh
C=CCn1c(CNS(=O)(=O)c2ccc(Br)cc2)n[nH]c1=S | -2.6% | ? | ? | 2.7% | -2.4% | 1.1%
O=C(Nc1cccc([N+](=O)[O-])c1)C1C2CC/C=C\CCC21 (centres undefined) | -8.8% | -27.9% | 18.4µM* | 0.0% | -2.4% | 16.9%
COC(=O)c1ccc(NC(=O)CSc2ccc(-c3sc(-c4ccccc4)nc3C)nn2)cc1 | · | ? | 11.6µM* | 0.0% | -20.0% | 2.6%
Cc1ccc(NC(=O)Cn2nc3c(cc2=O)CCCC3)cc1Cl | · | -13.7% | -23.5% | 0.0% | -10.1% | 15.8%
Cc1cccc(C(=O)OCC(=O)c2c(N)n(CC(C)C)c(=O)n(C)c2=O)c1O | 1.7% | 23.1µM* | 23.1µM* | · | -1.1% | 13.7%
O=C(c1ccc(Cl)cc1Cl)N1CCc2ccccc21 | -4.2% | ? | ? | · | 1.1% | -13.7%
O=c1[nH]c2c(-c3nc(-c4ccc(F)cc4)cs3)c(O)cn2c2ccc(Br)cc12 | · | -24.7% | -9.6% | · | · | ·
CCN(CC)CCOC(=O)c1ccc(NC(=O)c2nn(C)c3c2COc2ccccc2-3)cc1 | · | 4.11µM* | 3.26µM* | 5.7% | -6.1% | 8.9%
OC(c1ccc(-c2ccccc2)cc1)c1ncc(-c2ccccc2)[nH]1 (centres undefined) | -10.6% | ? | ? | · | · | ·
OC[C@@H]1CN(Cc2ccc(-c3ccccc3)cc2)C[C@H](n2cnc3c(NCc4ccco4)ncnc32)O1 | -3.9% | 9.2µM* | 9.2µM* | · | · | ·
Cc1noc(C)c1-c1nc(NCc2cccnc2)c2ccccc2n1 | · | ? | ? | ? | -8.0% | ?
COc1ccc(-c2nc(NC(=O)C3CCN(c4nc5ccccc5o4)CC3)sc2C)cc1 | 0.5% | 16.4µM* | ? | 5.2% | -15.1% | 8.3%
CCCCc1ccc(CC(=O)NO)cc1 | · | -18.8% | ? | · | · | ·
Cc1onc(-c2ccccc2Cl)c1C(=O)O/N=C(\N)c1ccc([N+](=O)[O-])o1 | -5.0% | 18.4µM* | 23.1µM* | 3.8% | 0.4% | -11.3%
CC(=O)Nc1ccc(Nc2ncnc3c2c(-c2ccccc2)cn3-c2ccccc2)cc1 | · | 16.4µM* | 18.4µM* | 10.4% | -0.9% | 3.9%
CC(C)c1ccc(CNCCSc2nnnn2-c2ccccc2)cc1 | · | 16.4µM* | 25.9µM* | 7.0% | -3.7% | 4.1%
CCOc1ccc(NC(=S)NC(=O)/C=C/c2ccc(C)cc2)c([N+](=O)[O-])c1 | -8.0% | 14.6µM* | 13µM* | 4.3% | -8.5% | -15.8%
COc1ccc2nc(C)cc(N3CCOCC3)c2c1 | -4.5% | -26.3% | -24.5% | 4.5% | -7.7% | -6.6%
